In PubChem BioAssay (Tox21):
Records with an inconclusive call do not appear. Calls of active or inactive are those of the source. Unless noted, the call rests on the fitted dose curve; in most records, active means well fitted curve in the direction sought with a large enough effect in the repeat runs; inconclusive means weak or mixed curves; inactive means no such curve, though single readings can be large; an effect the other way counts as inactive or inconclusive.

Columns and labels:
[1] = qHTS RealTime-Glo MT Cell Viability Assay in HEK293 cells - 0 hour (AID 1224880); further: top concentration of the series differs between compounds; nearly all actives have a fitted effect of over 45% in size
In short: (§1)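 Kinetic, non-lysing viability readout. Seed HEK293 (600/well) with reagent, incubate 5 h at 37 C/5% CO2, pin 23 nL compound in DMSO, incubate at 37 C, read luminescence at 0, 8, 16, 24, 32, 40 h.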

[2] = A CellTox Green Cytotoxicity Assay to monitor cytotoxicity in HEK293 cells - 32 hour (AID 1224881); further: nearly all actives have a fitted effect of over 40% in size
In short: (§2)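 Real-time, in one plate: 600 HEK293 cells/well with dead-cell DNA dye, pinned compound after 5 h, 37 C incubation over 40 h; viable cells give no appreciable fluorescence.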

[3] = A CellTox Green Cytotoxicity Assay to monitor cytotoxicity in HepG2 cells - 0 hour (AID 1224882); further: nearly all actives have a fitted effect of over 35% in size
In short: (§3)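 Cytotoxicity was tracked as dead-cell DNA fluorescence in HepG2 cells treated with test compounds at 37 C; each time-point value comes from one kinetic series spanning 0, 8, 16, 24, 32 and 40 h.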

[4] = A CellTox Green Cytotoxicity Assay to monitor cytotoxicity in HepG2 cells - 32 hour (AID 1224883); further: nearly all actives have a fitted effect of over 50% in size
In short: as §3

[5] = A CellTox Green Cytotoxicity Assay to monitor cytotoxicity in HEK293 cells - 8 hour (AID 1224884); further: nearly all actives have a fitted effect of over 35% in size
In short: as §2

[6] = qHTS RealTime-Glo MT Cell Viability Assay in HepG2 cells - 16 hour (AID 1224885); further: nearly all actives have a fitted effect of over 50% in size
In short: (§4)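 Viability was tracked continuously by NanoLuc luminescence from prosubstrate reduced by living HepG2 cells, at successive time points over 40 h of compound exposure. Cells with reagent were preincubated 5 h at 37 °C before compound addition.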

[7] = qHTS RealTime-Glo MT Cell Viability Assay in HEK293 cells - 24 hour (AID 1224886); further: top concentration of the series differs between compounds; nearly all actives have a fitted effect of over 50% in size
In short: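 Viability tracked continuously by luminescence as live cells reduce a prosubstrate for NanoLuc; HEK293 cells preincubated 5 h, compound-treated at 37 C, and read at 0, 8, 16, 24, 32 and 40 h.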

[8] = qHTS RealTime-Glo MT Cell Viability Assay in HEK293 cells - 8 hour (AID 1224887); further: top concentration of the series differs between compounds; nearly all actives have a fitted effect of over 50% in size
In short: as §1

[9] = A CellTox Green Cytotoxicity Assay to monitor cytotoxicity in HEK293 cells - 16 hour (AID 1224888); further: nearly all actives have a fitted effect of over 35% in size
In short: as §2

[10] = qHTS RealTime-Glo MT Cell Viability Assay in HepG2 cells - 0 hour (AID 1224889); further: nearly all actives have a fitted effect of over 50% in size
In short: as §4

[11] = A CellTox Green Cytotoxicity Assay to monitor cytotoxicity in HepG2 cells - 8 hour (AID 1224890); further: nearly all actives have a fitted effect of over 45% in size
In short: as §3

[12] = qHTS assay to identify small molecule antagonists of the estrogen receptor alpha (ER-alpha) signaling pathway using the BG1 cell line in the presence of 0.1 nM 17-beta-estradiol - cell viability counter screen (AID 1259241); further: nearly all actives have a fitted effect of over 40% in size
In short: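 CellTiter-Fluor read (30 min, 37C) on ER-alpha/ERE-luc VM7Luc4E2 cells; 22 hr compound treatment; agonist 0.1 nM E2 final; same-well multiplex.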

[13] = qHTS assay to identify small molecule antagonists of the androgen receptor (AR) signaling pathway using the MDA cell line in the presence of 0.5 nM R1881 - cell viability counter screen (AID 1259242); further: nearly all actives have a fitted effect of over 45% in size
In short: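 Cells seeded at 3,000/well and allowed 5 hr at 37C, 0% CO2 before compound transfer and R1881 (0.5 nM final) addition; 16 hr later, live-cell protease fluorescence indicated cytotoxicity.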

[14] = molecular target: Estrogen receptor (Homo sapiens) (UniProt P03372); test: qHTS assay to identify small molecule antagonists of the estrogen receptor alpha (ER-alpha) signaling pathway using the BG1 cell line in the presence of 0.1 nM 17-beta-estradiol (AID 1259244); further: nearly all actives have a fitted effect of over 50% in size
In short: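 Luciferase signal from VM7Luc4E2 ERE-reporter cells, co-dosed with test compound and 0.1 nM final 17beta-estradiol for 22 h, read with ONE-Glo.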

[15] = qHTS assay to identify small molecule HDAC inhibitors (AID 1259364);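 further: wild-type HCT-116 cells with endogenous class I/II HDAC activity; top concentration of the series differs between compounds; nearly all actives have a fitted effect of over 45% in size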
In short: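 HCT-116 wt cells, 1,500/well, overnight attach. Compounds (DMSO) 2 h, 37 °C. HDAC-Glo I/II, 30 min RT. Luminescence.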

[16] = qHTS assay to identify small molecule HDAC inhibitors - cell viability counter screen (AID 1259365)
In short: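 To flag cytotoxic hits, 1,500 wild-type HCT-116 cells per well, plated the day before, receive test compounds for 2hr at 37 C before CellTiter-Glo reagent and a luminescence read.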

[17] = qHTS assay to identify small molecule agonists of the sonic hedgehog signaling (Shh) pathway - cell viability counter screen (AID 1259366); further: nearly all actives have a fitted effect of over 50% in size
In short: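 Fluorescence from CellTiter-Fluor reports live cells in this counter screen. NIH/3T3-derived Gli1-Luc reporter cells receive test compounds for 24hr at 37C; reagent goes in at 23hr.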

[18] = qHTS assay to identify small molecule antagonists of the sonic hedgehog signaling (Shh) pathway - cell viability counter screen (AID 1259367); further: nearly all actives have a fitted effect of over 55% in size
In short: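 Cytotoxicity was assessed in parallel with Shh reporter activity by measuring live-cell protease fluorescence (CellTiter-Fluor) in NIH/3T3 cells stably carrying Gli1-Luc, treated with compound under conditioned medium stimulation for 23 hr plus 1 hr reagent incubation.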

[19] = qHTS assay to identify small molecule phospholipidosis (PLD) inducers (AID 1259344; active means well fitted curve in the direction sought with a large enough effect; an effect the other way counts as inactive or inconclusive)
In short: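 Cells (HepG2, 900 per well) attach for 4 h, receive LipidTOX Red and compound together, incubate 24 h at 37 C, are fixed 30 min with paraformaldehyde/Hoechst, then imaged at one site per well.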

Measured: Potency

Chain of Estrogen receptor (Homo sapiens) (P03372 whole entry, looked up): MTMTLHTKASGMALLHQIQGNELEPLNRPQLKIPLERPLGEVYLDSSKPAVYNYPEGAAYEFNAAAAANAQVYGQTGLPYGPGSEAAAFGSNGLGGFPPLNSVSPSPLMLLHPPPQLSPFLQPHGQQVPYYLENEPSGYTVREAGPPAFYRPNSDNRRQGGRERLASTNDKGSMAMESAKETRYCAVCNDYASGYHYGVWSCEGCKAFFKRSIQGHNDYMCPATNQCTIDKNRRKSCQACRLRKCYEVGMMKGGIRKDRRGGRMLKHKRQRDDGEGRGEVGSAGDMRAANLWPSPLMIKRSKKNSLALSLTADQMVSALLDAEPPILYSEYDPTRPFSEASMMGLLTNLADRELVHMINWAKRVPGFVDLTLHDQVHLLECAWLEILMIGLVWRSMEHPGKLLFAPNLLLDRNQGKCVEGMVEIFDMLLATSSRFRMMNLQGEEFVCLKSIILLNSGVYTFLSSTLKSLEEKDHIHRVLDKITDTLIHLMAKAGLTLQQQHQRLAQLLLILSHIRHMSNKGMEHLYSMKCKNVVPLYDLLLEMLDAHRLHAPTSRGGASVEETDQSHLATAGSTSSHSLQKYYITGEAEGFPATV

c1ccc2nccnc2c1
not listed: [19]
inactive: all other assays above

C=C(C)C(=O)OCCNC(C)(C)C
not listed: [14] | [18] | [19]
inactive: all other assays above

CC(COC(C)(C)C)OCCCO (stereo not given)
not listed: [14] | [19]
inactive: all other assays above

O=C(NCCN1CCOCC1)c1ccc(Cl)cc1
not listed: [13] | [14]
inactive: all other assays above

Cc1ccccc1OCC(O)CO (stereo not given)
not listed: [14]
inactive: all other assays above

O=C(OCC1(COC(=O)c2cccnc2)CCCC(COC(=O)c2cccnc2)(COC(=O)c2cccnc2)C1O)c1cccnc1
not listed: [14] | [17] | [18]
inactive: all other assays above

CCOC(=O)[C@H](CCc1ccccc1)N[C@@H](C)C(=O)N1C(=O)N(C)C[C@H]1C(=O)O
not listed: [13]
inactive: all other assays above

CN(C)CCOCCO
not listed: [19]
inactive: all other assays above

CN(C)c1ccc(C=O)cc1
not listed: [15] | [19]
inactive: all other assays above

CCCCN
not listed: [13] | [18] | [19]
inactive: all other assays above

O=Cc1ccc(Cl)c(Cl)c1
not listed: [14] | [18] | [19]
inactive: all other assays above

COC(=O)CCCCCCCC(=O)OC
not listed: [19]
inactive: all other assays above

O=C1CCCC(=O)O1
not listed: [18] | [19]
inactive: all other assays above

CCCC(=O)C(C)=O
not listed: [19]
inactive: all other assays above

CCOC(=O)c1ccc(OC(=O)CCCCCN=C(N)N)cc1
not listed: [13] | [15]
inactive: all other assays above

CC(C)CC(C)CC(C)CC(C)COC(=O)c1ccccc1C(=O)OCC(C)CC(C)CC(C)CC(C)C (stereo not given)
not listed: [14] | [19]
inactive: all other assays above

C=CC(OCC)OCC
not listed: [14] | [18] | [19]
inactive: all other assays above
